SMN2 splice enh: enhancers of SMN2 splice variant expression; Potency, µM (series often up to 46.1 µM), for inactives: at the top dose activity change, positive = activation, hits mostly activators; HEK293 SMN2-luciferase splicing reporter, luminescence, 30-36 h; actives 2.8% (n = 210,000); note: % of control where 0% means no effect; nearly all actives have a fitted effect of over 55% in size
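HEK293 cells carry an SMN2 minigene-luciferase reporter in which exon 7 inclusion puts luciferase in frame. Cells were seeded at 2000 cells/well, attached for 10-12 hours, then exposed to compounds for 30-36 hours at 37C before ONE-Glo luminescence.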
Rab9 promoter act: Rab9 promoter activation | Huh7 Rab9 promoter-luciferase reporter, luminescence, 24 h | Potency, µM (titrated, usually from 9.22 µM), inactives show top-dose activation, negative = inhibition, usual class: activators | actives 2.8% (n = 320,000) | AID 485297; note: % of control where 0% means no effect; nearly all actives have a fitted effect of over 60% in size
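Luciferase signal after 10 min detection reagent at ambient indicates Rab9 promoter upregulation; stably transfected Huh7 cells were treated 24 h with compound in DMSO at 37 °C, 5% CO2.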
ELG1 DNA repair: ELG1-dependent DNA repair inhibition; HEK293T ELG1-luciferase reporter, luminescence, 16 h; DNA damage induced by 5-fluorouridine; Potency, µM (top dose mostly 46.1 µM), for inactives: at the top dose activity change, negative = inhibition, most hits filed as inhibitors; actives 2.3% (n = 330,000); AID 504467; note: % is set by controls: 0 for no effect and ±100 for the full control effect; nearly all actives have a fitted effect of over 55% in size
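DMSO vehicle served as the neutral condition. Each well held 2,000 cells given 5-fluorouridine plus compound; after 16 hr at 37 °C/5% CO2, ONE-Glo was added and luciferase measured 30 min later.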
ELG1 genotoxic: induces genotoxicity in HEK293T cells with luciferase-tagged ELG1 | AID 504466 | actives 1.3% (n = 330,000) | HEK293T ELG1-luciferase reporter, luminescence, 16 h | Potency, µM (top dose mostly 46 µM), without a hit: at the top dose activity change, positive = activation, usual class: activators; note: % of control where 0% means no effect; nearly all actives have a fitted effect of over 60% in size
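Quantitative HTS format in 1536-well plates. HEK293T ELG1-luciferase reporter cells receive test compound and are incubated 16 hr at 37 °C, 5% CO2; ONE-Glo added, 30 min room temperature, then luminescence read.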
FLuc counter: counter-screen for miR-21 project: firefly luciferase inhibitors or activators. P08659. purified FLuc, Km substrates, luminescence inhibition. Potency, µM (top dose mostly 57.5 µM), inactives show at the highest dose activity change, negative = inhibition, most hits filed as inhibitors. actives 6.9% (n = 360,000). AID 588342;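 note: plate controls were vehicle for no effect and reference inhibitor for full effect; nearly all actives have a fitted effect of over 55% in size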
Target sequence (P08659 whole entry, looked up): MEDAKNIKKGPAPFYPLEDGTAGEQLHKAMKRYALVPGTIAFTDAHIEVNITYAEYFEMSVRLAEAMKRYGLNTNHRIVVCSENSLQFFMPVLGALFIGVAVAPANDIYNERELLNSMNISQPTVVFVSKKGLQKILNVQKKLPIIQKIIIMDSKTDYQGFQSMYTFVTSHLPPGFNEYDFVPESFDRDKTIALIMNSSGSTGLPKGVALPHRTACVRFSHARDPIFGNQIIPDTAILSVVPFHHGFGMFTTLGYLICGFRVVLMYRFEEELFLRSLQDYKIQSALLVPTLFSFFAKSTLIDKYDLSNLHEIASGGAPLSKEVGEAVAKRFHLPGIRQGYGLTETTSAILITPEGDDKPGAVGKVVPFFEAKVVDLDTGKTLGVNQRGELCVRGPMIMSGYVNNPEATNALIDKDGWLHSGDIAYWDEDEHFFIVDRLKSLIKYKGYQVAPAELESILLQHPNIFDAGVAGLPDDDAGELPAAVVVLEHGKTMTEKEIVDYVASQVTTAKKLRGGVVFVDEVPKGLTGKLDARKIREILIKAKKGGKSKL
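Purified P. pyralis luciferase (10nM final) with 10uM D-luciferin and 10uM ATP (Km levels) in 50mM Tris acetate pH 7.5, 10mM Mg acetate, 0.01% Tween-20, 0.05% BSA; qHTS 6-point titration, ~60 µM downward; luminescence read.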
NPC1 prom act: activates the NPC1 promoter | Huh7 NPC1 promoter luciferase reporter, 24 h | Potency, µM (series often up to 9.22 µM), for inactives: at the highest dose activation, actives largely listed as activators | AID 485313 | actives 2.4% (n = 320,000); note: % of control where 0% means no effect; nearly all actives have a fitted effect of over 60% in size
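Compounds in DMSO were transferred onto Huh7 NPC1-luciferase reporter cells pre-incubated 2 h; after 24 h at 37 °C, Amplite reagent was dispensed and luminescence recorded 10 min later.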
Starred values were filed as active, the others as inactive; ? = inconclusive; · = not tested or not shown. This is a sample that favours compounds with a hit; in the whole collection about 9.3% have one here. Calls come from the whole dose curve; as a rule, active = well fitted curve in the direction sought with a large enough effect; inconclusive = small, poorly fitted or top-dose-only effect, or another doubt; inactive = no such curve, though single readings can be large; an effect the other way counts as inactive or inconclusive. Potency is the fitted concentration of half-maximal effect.

SMILES	SMN2 splice enh	Rab9 promoter act	ELG1 DNA repair	ELG1 genotoxic	FLuc counter	NPC1 prom act
COc1ccc(-c2cc(C(=O)NCC3CCCO3)c3ccccc3n2)cc1 (configuration not stated)	7.1%	17.3%	-6.4%	-5.7%	12µM*	13.5%
CCCC(=O)N1CCN(c2nc3ccc(Br)cc3s2)CC1	·	?	?	11.6%	21.3µM*	29.1%
Cc1ccc(OCc2nc(-c3ccccc3)no2)cc1	·	3.98µM*	?	?	7.57µM*	?
CN(CC(=O)O)Cc1nc2ccccc2[nH]1	0.7%	-3.3%	?	?	21.3µM*	0.8%
CCOc1cc(/C=C/C(=O)O)ccc1OCCO	·	-5.1%	0.0%	2.1%	-3.7%	1.0%
COc1cccc(CC(=O)OCC(=O)NC2CCCCCC2)c1	·	-0.2%	3.4%	-4.5%	0.5%	1.9%
CN(C)S(=O)(=O)c1ccc(Cl)c(C(=O)Nc2cccc([N+](=O)[O-])c2)c1	-58.8%	-18.4%	8.2µM*	-7.4%	0.0%	-14.1%
COc1ccc2nc3sc(C(=O)NCCN4CCc5ccccc5C4)cc3cc2c1	3.6%	12.7%	27.2%	6.9%	?	2.0%
CC(=O)N1c2ccccc2Oc2cc3ccccc3cc21	?	25.6%	?	?	?	13.3%
CCOC(=O)c1c(NC(=O)c2cc(C)oc2C)sc(C(=O)Nc2ccc(Cl)cc2)c1C	-2.0%	29.0%	?	14.5%	16.9µM*	23.4%
O=C(CSc1ccccn1)c1ccc(F)cc1	23.1%	?	?	?	19µM*	?
CCc1cc(=O)oc2cc(C)cc(OCC(=O)NCc3ccccn3)c12	·	3.4%	5.1%	-3.1%	-1.1%	5.6%
CCn1c2ccccc2c2c3ncc4cccn4c3ccc21	·	?	?	11.6%	3.01µM*	3.16µM*
COc1ccc(OC(=O)c2cccc([N+](=O)[O-])c2)c(C(=O)/C=C/c2cccs2)c1	-11.5%	-0.3%	?	?	-7.5%	10.8%
Cc1ccc(C(=O)NCCCNCCCNC(=O)c2ccc(C)nc2)cn1	-4.5%	0.0%	8.8%	0.8%	-0.1%	3.5%
CCOC(=O)N1CCN(S(=O)(=O)c2ccc3c(c2)SCC(=O)N3)CC1	-40.4%	-0.4%	20.6µM*	-8.7%	-1.2%	-2.5%
COc1ccc(/C=C/C2=Nc3ccccc3NC(C)(C)C2)cc1OC	·	?	?	-4.7%	6.01µM*	29.0%
C=CCc1ccccc1OCCn1nnc2ccccc21	·	5.5%	-11.9%	-0.2%	-8.5%	0.2%
CC(C)OCCCNc1ncnc2c1[nH]c1ccccc12	-111.6%	-19.1%	9.2µM*	13.4%	?	-3.9%
O=C(N/N=C/c1ccc2c(c1)OCO2)c1ccc(Br)o1	12.6µM*	2.82µM*	?	10.3µM*	4.78µM*	4.47µM*
CCOc1ncccc1C(=O)OCC(=O)Nc1nnc(-c2ccccc2)o1	·	-2.2%	16.2%	-2.4%	-15.1%	1.7%
O=C(CSc1cccc[n+]1[O-])Nc1cc2c(cc1Cl)C(=O)c1ccccc1C2=O	11.2µM*	?	?	15.8%	10.7µM*	?
COc1cccc(C(=O)NCC2CCCN2S(=O)(=O)c2ccccc2)c1 (configuration not stated)	·	-31.1%	-15.7%	-0.5%	-3.5%	9.2%
Cc1cnc(NC(=O)COc2ccccc2)s1	11.2µM*	2.24µM*	?	?	10.7µM*	2µM*
N#Cc1nc(-c2ccc(Cl)cc2)oc1NCCc1ccccn1	22.4%	?	?	8.2µM*	-10.4%	?
SMILES	SMN2 splice enh	Rab9 promoter act	ELG1 DNA repair	ELG1 genotoxic	FLuc counter	NPC1 prom act
O=C(Nc1cccc(S(=O)(=O)Nc2ccc(Cl)cc2)c1)c1cc2c(s1)CCCC2	-68.0%	0.7%	?	-7.1%	15.1µM*	-3.2%
S=C(NCc1ccc(Cl)cc1)NC1CCN(Cc2ccccc2)CC1	-43.7%	-11.2%	18.3µM*	-1.8%	2.9%	-9.9%
CCOC(=O)N1CCN(Cc2cc(Cl)c3cccnc3c2O)CC1	·	-43.7%	3.66µM*	?	-0.7%	-32.1%
CSc1cccc(CN2CCCC(C(=O)Nc3cccc(-n4cccn4)c3)C2)c1 (configuration not stated)	·	1.3%	29.6%	0.4%	-3.2%	-1.9%
CCOc1ccc(CCNS(=O)(=O)c2cccc3nsnc23)cc1OCC	14.7%	-1.5%	4.2%	-0.1%	1.3%	0.8%
COC(OC)c1ccnc(-c2ccc(OC(=O)c3ccc(F)cc3)cc2)n1	6.2%	15.4%	?	-4.8%	?	0.3%
CCOc1cc(C(=S)N2CCOCC2)cc(Br)c1OS(=O)(=O)c1ccccc1	·	-0.1%	-24.6%	-3.1%	-1.5%	-2.4%
Cc1cccc(N2CCN(C(=O)C3CCN(C(=O)c4cc5sccc5n4C)CC3)CC2C)c1 (configuration not stated)	-46.7%	·	·	·	0.0%	·
COc1ccc(OC)c(C2=Nn3c(nnc3-c3cc(OC)c(OC)c(OC)c3)SC2)c1	2.5%	7.4%	?	-6.6%	3.6%	-2.9%
O=C(c1ccco1)N1CCN(c2nc3ccsc3c(=O)s2)CC1	23.3%	17.6%	-3.4%	16.4%	-16.9%	0.8%
CC(C)(C)C(=O)c1sc(Nc2ccccc2)nc1N	11.2µM*	2µM*	?	1.3µM*	5.36µM*	2µM*
COc1ccc(C(=O)/C=C2/c3ccccc3CC(C)(C)N2C)cc1	-14.5%	-13.9%	20.1%	9.3%	5.36µM*	-34.5%
COc1ccc(CNC(=O)c2cccc(S(=O)(=O)N3CCCCC3)c2)cc1OC	·	-33.1%	?	-0.4%	-14.7%	-28.1%
COc1ccc2cc(CO)c(Cl)nc2c1	24.1%	8.7%	-4.9%	2.3%	-2.6%	-3.0%
COc1cc(/C=C/C(=O)C2C(=O)C=C(C)OC2=O)cc(OC)c1O (configuration not stated)	-53.4%	-6.7%	2.59µM*	0.5%	-17.0%	-4.4%
Cc1cccc(NC(=O)c2nc[nH]c2C(=O)N[C@@H](Cc2ccccc2)C(=O)OCc2ccccc2)c1	·	-10.3%	-0.9%	-0.1%	1.8%	2.1%
COc1ccc(/C=N/Nc2nc(Nc3ccccc3)nc(N3CCCC3)n2)cc1	-19.8%	3.5%	?	-13.9%	-10.3%	5.0%
CCN1C(=O)C(=O)N(CC(=O)N(C)CC(=O)Nc2ccccc2C(F)(F)F)C1=O	·	·	6.9%	-1.3%	·	·
CC1=C(C(=O)OCC2CCCO2)C(c2ccccc2)C2=C(CCCC2=O)N1 (configuration not stated)	-13.2%	-6.1%	13.6%	-6.9%	4.2%	-0.6%
CCC/C(=N\NC(=O)c1csc(C)c1C)c1cccs1	15.8µM*	3.16µM*	?	10.3µM*	4.78µM*	?

Screens from PubChem.
